# According to the supplement of paper PMC12494721:
# Counter-ions that a name gives are not always drawn.
# Experiments:
# Details in all cases: incubation time: 27 h, anaerobic, 37 °C;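 for the amine columns active = adjusted P below 0.05 in both replicates with a change the same way and a mean fold change under 0.8 or over 1.25; inactive = the rest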
# [1] = system: Clostridium sporogenes DSM 1664; assay: growth (OD595) fold change vs plate DMSO controls (fold change (ratio)); higher = more growth
# Summary of the method: (§1)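 The 96-well mGAM cultures had been kept anaerobic for 27 h at 37 °C before being shaken and read at 595 nm. Blank subtraction, compound background correction with 20 µM compound solutions in water, and a calibration factor of 5 turned the readings into OD. Growth is given as the fold change versus the median of plate DMSO controls. Fold changes above 1.5 were set to NA, and the values are means of 2 biological replicates.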
# Escherichia coli IAI1 [2] = assay: as above
# Summary of the method: as §1
# [3] = system: Klebsiella aerogenes DSM 30053; assay: as above
# Summary of the method: as §1
# [4] = system: Ruminococcus gnavus DSM 108212; assay: as above
# Summary of the method: as §1
# [5] = system: Klebsiella aerogenes DSM 30053; assay: fold change of Histamine concentration vs plate DMSO controls (fold change (ratio)); higher = more amine produced, active = hit call of the paper (significant change in both replicates, either direction)
# Summary of the method: (§2)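 Amines were quantified by LC–triple-quadrupole MS in dynamic MRM mode against external calibration curves, with drift correction within each batch. The samples were whole anaerobic mGAM cultures of four gut bacterial strains, grown for 27 h at 37 °C in 80 µL wells and extracted with cold acetonitrile/methanol with 0.1% formic acid, then centrifuged. Values are reported as fold change over DMSO controls on the same plate. The mean of 2 biological replicates is given.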
# [6] = system: Clostridium sporogenes DSM 1664; assay: fold change of Tryptamine concentration vs plate DMSO controls (fold change (ratio)); higher = more amine produced, active = hit call of the paper (significant change in both replicates, either direction)
# Summary of the method: as §2
# [7] = system: Ruminococcus gnavus DSM 108212; assay: as above
# Summary of the method: as §2
# Escherichia coli IAI1 [8] = assay: fold change of Putrescine concentration vs plate DMSO controls (fold change (ratio)); higher = more amine produced, active = hit call of the paper (significant change in both replicates, either direction)
# Summary of the method: as §2
# [9] = system: Klebsiella aerogenes DSM 30053; assay: as above
# Summary of the method: as §2
# Escherichia coli IAI1 [10] = assay: fold change of Cadaverine concentration vs plate DMSO controls (fold change (ratio)); higher = more amine produced, active = hit call of the paper (significant change in both replicates, either direction)
# Summary of the method: as §2
# [11] = system: Klebsiella aerogenes DSM 30053; assay: as above
# Summary of the method: as §2
# [12] = system: Ruminococcus gnavus DSM 108212; assay: fold change of 2-Phenylethylamine concentration vs plate DMSO controls (fold change (ratio)); higher = more amine produced, active = hit call of the paper (significant change in both replicates, either direction)
# Summary of the method: as §2
Structure (SMILES),growth [1],growth (Escherichia coli IAI1 [2]),growth [3],growth [4],fold change of Histamine concentration [5],fold change of Tryptamine concentration [6],fold change of Tryptamine concentration [7],fold change of Putrescine concentration (Escherichia coli IAI1 [8]),fold change of Putrescine concentration [9],fold change of Cadaverine concentration (Escherichia coli IAI1 [10]),fold change of Cadaverine concentration [11],fold change of 2-Phenylethylamine concentration [12]
CC(=O)Nc1ccc(C(=O)O)cc1 [Acedoben] (20 µM),1.09,1,0.977,0.997,1.02 (inactive),0.935 (inactive),1.03 (inactive),1.01 (inactive),1 (inactive),1.02 (inactive),0.995 (inactive),1 (inactive)
NC(=O)C1CO1 (stereo unspecified) [Glycidamide] (20 µM),0.988,0.992,0.998,1.06,1.05 (inactive),0.935 (inactive),0.988 (inactive),0.993 (inactive),1.07 (inactive),1.02 (inactive),1.02 (inactive),0.973 (inactive)
CN1[C@@H]2CC[C@H]1C[C@@H](OC(=O)c1c[nH]c3ccccc13)C2 [Tropisetron hydrochloride] (20 µM),1.14,1,1.14,1.08,0.94 (inactive),1.01 (inactive),1.02 (inactive),0.982 (inactive),0.952 (inactive),0.994 (inactive),1.01 (inactive),0.957 (inactive)
COc1ccc(C(=O)c2ccccc2O)c(O)c1 [Dioxybenzone] (20 µM),0.846,0.791,0.972,0.955,0.962 (inactive),1 (inactive),0.977 (inactive),0.86 (inactive),0.985 (inactive),1.07 (inactive),0.996 (inactive),0.937 (inactive)
CN(C)CCCOc1nn(Cc2ccccc2)c2ccccc12 [Benzydamine hydrochloride] (20 µM),1.1,0.95,0.978,1.04,1.05 (inactive),0.95 (inactive),0.986 (inactive),0.983 (inactive),1.03 (inactive),0.967 (inactive),1.01 (inactive),0.92 (inactive)
CCC(=O)[C@@]1(C)[C@H](C)C[C@H]2[C@@H]3CCC4=CC(=O)C=C[C@]4(C)[C@H]3[C@@H](O)C[C@@]21C [Rimexolone] (20 µM),1.08,0.953,1.01,1.07,1.02 (inactive),0.98 (inactive),1.05 (inactive),0.983 (inactive),1 (inactive),1.01 (inactive),0.991 (inactive),1.04 (inactive)
Cc1cc2c(s1)Nc1ccccc1N=C2N1CCN(C)CC1 [Olanzapine] (20 µM),1.16,1.13,1.04,1.19,0.961 (inactive),0.966 (inactive),0.922 (inactive),1.04 (inactive),0.988 (inactive),0.945 (inactive),0.999 (inactive),0.944 (inactive)
CC(C)(Oc1ccc(Cl)cc1)C(=O)O [Clofibric acid] (20 µM),1.11,0.983,1.02,0.96,1.12 (inactive),0.982 (inactive),1 (inactive),0.957 (inactive),1.02 (inactive),1 (inactive),0.982 (inactive),1 (inactive)
Cn1cc(C(=O)Nc2ccccc2-c2cc(F)c(F)c(F)c2)c(C(F)F)n1 (20 µM),1.04,0.97,0.98,0.98,1.02 (inactive),1.03 (inactive),0.986 (inactive),1.02 (inactive),1.02 (inactive),1.01 (inactive),0.989 (inactive),0.966 (inactive)
CN/C(=N\CCSCc1nc[nH]c1C)NC#N [Cimetidine] (20 µM),1.03,1.02,1.07,1.18,0.893 (inactive),0.981 (inactive),0.997 (inactive),1.02 (inactive),0.979 (inactive),1.03 (inactive),1.01 (inactive),1.01 (inactive)
CCN(CC)CCOCCOC(=O)C1(c2ccccc2)CCCC1 [Carbetapentane citrate] (20 µM),1.08,1,0.996,0.743,0.992 (inactive),1.02 (inactive),0.995 (inactive),0.958 (inactive),0.996 (inactive),0.988 (inactive),0.993 (inactive),0.979 (inactive)
O=C(CO)[C@@H](O)[C@@H](O)[C@H](O)CO [D-Tagatose] (50 µM),0.957,1.01,1.03,0.984,0.943 (inactive),0.991 (inactive),0.995 (inactive),1.03 (inactive),1.02 (inactive),1.07 (inactive),1.03 (inactive),0.992 (inactive)
Nc1ccc(S(=O)(=O)Nc2ccccn2)cc1 [Sulfapyridine] (20 µM),0.891,1.06,1.04,1.03,1.05 (inactive),0.998 (inactive),1.02 (inactive),1.01 (inactive),1 (inactive),0.955 (inactive),0.994 (inactive),1.03 (inactive)
